Assay outcomes as filed in PubChem BioAssay.
Only some compounds are listed: those with a hit (about 3.1% of all), similar ones and a draw of the others.
15-hLO inh = 15-hLO (ALOX15) enzyme inhibition. purified 15hLO-1, xylenol orange hydroperoxide absorbance. AID 887. 1.4% of 74,000 active. Potency, µM (doses to about 57.1 µM), hits mostly inhibitors. P16050; further: nearly all actives have a fitted effect of over 55% in size
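Purified human 15hLO-1 (40 nM final) in 25 mM Hepes pH 7.5, 0.01% Triton X-100 was preincubated with compound 15 min at room temperature, then reacted 6 min with 50 uM arachidonic acid; hydroperoxide detected by Fe-XO, 573/405 nm absorbance ratio.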
YjeE inh = inhibitors of E. coli YjeE (TsaE) | Potency, µM | P0AF67 | purified YjeE enzyme, qHTS inhibition assay | AID 605 | 0.05% of 71,000 active
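Fluorescence polarization of a BODIPY Texas Red–ADP probe (2 uM) bound to purified YjeE (10 uM) was read after 15 min room-temperature incubation with compounds. Loss of polarization marks inhibitors; ADP serves as titrated control.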
BRCT inh green = blocks human BRCA1 BRCT binding to phosphopeptide, green readout. BRCA1 BRCT-phosphopeptide binding, green fluorescence polarization. Potency, µM (series often up to 76.9 µM), most hits filed as inhibitors. 0.05% of 75,000 active. P38398. AID 875
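Fluorescence polarization: His-tagged BRCT (~35 kDa BRCA1 C-terminus, 250 nM) bound to 100 nM fluorescein-labeled phosphorylated 10-aa BACH1 peptide, pH 7.3 phosphate buffer with DTT and Tween 20. Compounds incubated 12 min at room temperature; inhibition read as lowered polarization.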
Tau filament bind = binders of human tau filaments. P10636. recombinant tau filaments, thioflavin S fluorescence, 15 h; filaments grown with octadecylsulfate alongside compound. Potency, µM (top dose mostly 57.1 µM). 2% of 71,000 active. AID 596;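 further: actives lower thioflavin S fluorescence by blocking filaments or displacing dye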
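His-tagged recombinant human tau (exons 2, 3, 10; 1 uM final) fibrillized with 30 uM sodium octadecylsulfate, 15 h at 37 C, in pH 7.4 HEPES buffer with 10 uM thioflavine S and 5 mM DTT. Reduced ThS fluorescence (450/510 nm) marks activity.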
Pol III holo inh = inhibitors of bacterial DNA polymerase III holoenzyme | reconstituted DNA polymerase III holoenzyme replication, biochemical | Potency, µM (doses to about 57.1 µM) | 0.25% of 71,000 active
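Reconstituted *E. coli* holoenzyme (0.35 nM Pol III, 1 nM beta, 154 nM SSB, 2 nM primase) was preincubated with compound for 15 min at RT. Synthesis on 1.4 nM ssM13Gori ran 35 min, then was stopped with PicoGreen/EDTA and read as dsDNA fluorescence.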
BRCT PPI red = disrupts BRCA1 BRCT binding to phosphoprotein, red fluorophore readout; 0.03% of 75,000 active; Potency, µM (top dose mostly 76.9 µM), usual class: inhibitors; P38398; BRCT-phosphopeptide binding, red fluorescence polarization
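Fluorescence polarization: 100 nM His-tagged BRCA1 BRCT with 100 nM TAMRA-labelled phospho-BACH1 decapeptide, phosphate buffer pH 7.3 with 150 mM NaCl, DTT, 0.01% Tween 20; 12 min RT. Binding inhibition seen as FP decrease.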
A number is an active result; n = inactive; u = inconclusive; x = no result shown; ! = repeats disagree; [ ] = dose if it differs, or a comment. The call rests on the fitted dose curve; in most records, active means well fitted curve in the direction sought with a large enough effect; inconclusive means small, poorly fitted or top-dose-only effect, or another doubt; inactive means no such curve, though single readings can be large; an effect the other way counts as inactive or inconclusive.

SMILES	15-hLO inh	YjeE inh	BRCT inh green	Tau filament bind	Pol III holo inh	BRCT PPI red
C[C@@]12CCC(=O)C=C1CC[C@@H]1[C@@H]2[C@H](O)C[C@]2(C)[C@@H]1CC[C@]2(O)C(=O)COC(=O)CCC(=O)O	n	n	n	n	n	n
COc1cccc(Cn2c(=O)c(-c3ccc(Cl)cc3)nc3cncnc32)c1	n	n	n	25µM	n	n
CC(C)C[C@@H](CC(=O)N[C@@H](CCC(=O)O)CC(=O)O)NC(=O)[C@@H]1CNCC[C@H]1NC(=O)C[C@H](CCCN)NC(=O)C[C@H](Cc1c[nH]c2ccccc12)NC(=O)[C@@H]1CCCC[C@H]1N	x	n	x	n	n	x
CCOC(=O)C1(O)Oc2cc(OC)cc(OC)c2C(=O)C1c1ccccc1 (stereo not drawn)	n	x	n	x	x	n
Cc1ccc(-n2nc(-c3ccc(N)cc3)cc2N)cc1	n	n	n	7.9µM	n	n
CC(=O)CCc1oc2ccc(NC(C)=O)cc2c1-c1ccc(C)o1	16µM	n	n	n	n	n
CC(C)Oc1ccc(C(=O)Nc2ccc(N3CCCC3)cc2)cc1	1.3µM	n	n	2µM	n[11.4 µM]	n
C=C(CO)[C@H]1Cc2c(ccc3c2O[C@H]2COc4cc(OC)c(OC)cc4[C@@H]2C3=O)O1	x	n	x	u	n	x
CCN1C(=O)/C(=C2/Sc3ccc(OC)cc3N2C)SC1=Nc1cccc(O)c1	n	n	n	3.2µM	n	n
CN=C(NC#N)NCCSCc1csc(N=C(N)N)n1	n	n	n	u	n	n
CCCC[C@@H]1C[C@H]1C(NC(=O)Cc1ccccc1)c1ccc(-c2ccccc2)cc1 (stereo partly drawn)	x	n	n	n	n	n
CO[C@H]1/C=C/O[C@@]2(C)Oc3c(C)c(O)c4c(O)c(c5c(c4c3C2=O)NC2(CCN(CC(C)C)CC2)N=5)=NC(=O)/C(C)=C\C=C\[C@H](C)[C@H](O)[C@@H](C)[C@@H](O)[C@@H](C)[C@H](OC(C)=O)[C@@H]1C	u	n	n	0.4µM	n	n
Cc1nc(N=Nc2cc(S(=O)(=O)O)ccc2S(=O)(=O)O)c(COP(=O)(O)O)c(C=O)c1O	n	n	n	u	n	n
C=CCOC(=O)C(C#N)c1nc2ccccc2nc1N1CCCC1 (stereo not drawn)	n	n	n	16µM	n	n
Cc1noc(C(=O)Nc2ccc3c(c2)OCO3)c1Cl	n	n	n	10µM	n	n
Cc1oc(/N=C/c2cccc3ccccc23)c(C#N)c1C	u	n	n	0.79µM	n[11.4 µM]	n
Cc1cc(C(=O)O)ccc1-n1c(C)ccc1C	u	n	n	n	u	n
COc1ccc2[nH]c3c(=O)n(CCCCC(=O)NCCN4CCCC4)c(=S)[nH]c3c2c1	10µM	n	n	n	n	n
COc1ccc(-c2cnn(-c3ccccc3)c2N)cc1OC	n[11.4 µM]	n	n	n[11.4 µM]	n[11.4 µM]	n
CC(=O)N[C@@H](CC(=O)O)C(=O)N[C@@H](CCC(=O)O)C(=O)O	n	n	n	n	20µM!	n
O=C(Nc1ccc2c(c1)OCO2)C1COc2ccccc2O1 (stereo not drawn)	n	n	n	13µM	n	n
COC(=O)N1CCC2(CCCN(Cc3ccc(C#N)cc3)C2)CC1	n	n	n	n	n	n
COc1cccc(OC)c1-c1nn2c(-c3cc(-c4ccccc4)n[nH]3)nnc2s1	n	u	n	n	13µM	n
CC(=O)NCCNc1nc(-c2cccc(NS(C)(=O)=O)c2)nc2ccccc12	n	n	n	n	n	n
Nc1ncnc2c1ncn2[C@@H]1O[C@H](COP(=O)(O)OP(=O)(O)O)[C@@H](O)[C@H]1O	n	x	n	x	x	n
SMILES	15-hLO inh	YjeE inh	BRCT inh green	Tau filament bind	Pol III holo inh	BRCT PPI red
CCCNC(=O)c1c[nH]c2ccc(S(=O)(=O)N(C)c3ccc(OCC)cc3)cc2c1=O	n	n	n	n	n	n
OC[C@@H]1O[C@@H](n2cnc3c(N[C@@H]4C[C@@H]5CC[C@H]4C5)ncnc32)[C@@H](O)[C@H]1O	n	n	n	n	n	n
Clc1ccc(Cl)c(-c2nn3c(COc4ccccc4)nnc3s2)c1	10µM	n	n	n	n	n
O=C(O)Cc1ccc(O)c(O)c1	n	n	n	n	n	n
C=CCCCCCC	n	n	n	n	n	n
COc1cc(NC(=O)NCCN2CCN(c3ccc(Cl)cc3)CC2)ccc1C	u	n	n	13µM	n	n
c1ccc(CNc2nc(-c3ccoc3)nc3ccccc23)cc1	n	n	n	16µM	n	n
CS(=O)(=O)N1CCC[C@@]2(CCN(Cc3ccccc3)C2)C1	n	n	n	n	n	n
Cc1ccc(CCCC(=O)O)cc1C	n[11.4 µM]	n	n[15.4 µM]	n[11.4 µM]	n[11.4 µM]	n[15.4 µM]
COc1ccc(Nc2ccnc3ccccc23)cc1	n	n	n	7.9µM	n	n
Nc1nc(SCc2ccccc2Cl)cc(C(=O)O)n1	n[11.4 µM]	n	n[15.4 µM]	n[11.4 µM]	n[11.4 µM]	n[15.4 µM]
CCn1c2ccccc2c2cc(C3C(C#N)=C(C)NC(C)=C3C#N)ccc21	n	n	n	n	n	n
